# Laboratory results as given in PubChem BioAssay (NCATS).
# Records with an inconclusive call do not appear. A number with no mark means an inactive call. Calls come from the whole dose curve; as a rule, active = well fitted inhibition curve with a large enough effect; inconclusive = small, poorly fitted or top-dose-only effect; inactive = no such curve, though single readings can be large or run the other way.
# Assay: Primary qHTS for inhibitors of La Crosse Virus (LACV) - induced cell death in SH-SY5Y cells (AID 1508616);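 note: top concentration of the series differs between compounds; 0% = infected DMSO wells and 100% = uninfected DMSO wells; higher means more rescue of cells from virus-induced death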
# Conditions: SH-SY5Y LACV cytopathicity rescue, ATP luminescence, 6 d; series mostly up to 4.29 µM; activity change: at the top concentration
# Outline: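 SH-SY5Y cells (6000/well) plated 24 h, then given compounds by pin transfer and LACV at 0.01 MOI for 6 days at 37C. Viability measured by ATPLite luminescence, normalized to infected DMSO and uninfected DMSO.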
row,Structure (SMILES),activity change
1,C#C[C@]1(OC(C)=O)CC[C@H]2[C@@H]3CCC4=C[C@@H](OC(C)=O)CC[C@@H]4[C@H]3CC[C@@]21C,0.683%
2,CN1[C@@H]2CC[C@H]1CC(OC(=O)c1c[nH]c3ccccc13)C2 (some centres not stated),13.4%
3,CCCCN1CCCC1C(=O)Nc1c(C)cc(C)cc1C (configuration not stated),-0.547%
4,O=C(O)CNC(=O)c1ccccc1,-5.09%
5,COc1ccc(CCN2CCC(Nc3nc4ccccc4n3Cc3ccc(F)cc3)CC2)cc1,-20%
6,CCCCCCCCCCCCCCNCCO,19%
7,C[C@H]1[C@H](NC(=O)/C(=N/OC(C)(C)C(=O)O)c2csc(N)n2)C(=O)N1S(=O)(=O)O (stereo in doubt),-4.8%
8,CC[C@@H](CO)NCCN[C@@H](CC)CO,4.88%
9,C[C@]12C=CC(=O)C=C1[C@@H](F)C[C@@H]1[C@@H]2[C@@H](O)C[C@@]2(C)[C@H]1CC[C@]2(O)C(=O)CO,35.9%
10,CCN(CC)CCOc1ccc(C(O)(Cc2ccc(Cl)cc2)c2ccc(C)cc2)cc1 (configuration not stated),-10.6%
11,C[C@]12CC[C@H]3[C@@H](CCC4=CC(=O)CC[C@@]43C)[C@@H]1CC[C@@H]2C(=O)CO,22.9%
12,CCCCC(=O)O[C@]1(C(=O)CO)CC[C@H]2[C@@H]3CCC4=CC(=O)CC[C@]4(C)[C@H]3[C@@H](O)C[C@@]21C,19.1%
13,COc1cc(C(=S)N2CCOCC2)cc(OC)c1OC,-8.65%
14,O=C(CCCN1CCC(O)(c2ccc(Br)cc2)CC1)c1ccc(F)cc1,-21.6%
15,Cc1cccc(C)c1NC(=O)CN1CCN(CCCC(c2ccc(F)cc2)c2ccc(F)cc2)CC1,13.7%
16,CN(C)CCCOc1nn(Cc2ccccc2)c2ccccc12,-9.15%
17,Nc1ccc(/C=C/c2ccc(N)cc2S(=O)(=O)O)c(S(=O)(=O)O)c1,5.33% [at 0.0343 µM]
